Screens (PubChem)
Methyltransferases: Primary Screen for Target Class Profiling of Small Molecule Inhibitors of Methyltransferases; purified enzyme, MTase-Glo SAH luminescence; hits give low values; calls only at 40 µM; 25,000 tested, 3.9% active; AID 1745853, 2022; call rule not given here
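Each enzyme was assayed with SAM and its substrate. SAH formation detected by MTase-Glo luminescence; single-point 40 uM screen[…].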
MTase-Glo counter: detection enzyme interference, methyltransferase counter-screen; shares compounds with Methyltransferases; MTase-Glo coupled enzymes, SAH conversion luminescence, no MTase; Potency, µM (top dose mostly 57.3 µM), actives largely listed as inhibitors; 180 tested, 6% active; active means well fitted inhibition curve with a large enough effect
Of the large screens only hits and unclear results are named; the others gave an inactive call (follow-up assays come after a bar, where shown). Shown is part of a subset that was picked to be rich in hits.

COc1cc2ncnc(Nc3ccc(O)cc3)c2cc1OC	none
CC(CCc1ccc(O)cc1)NCCc1ccc(O)c(O)c1 (stereo not drawn)	none
COc1ccc2c(c1)C(CN1CCN(c3ccc4oc(C(=O)O)cc4c3Cl)CC1)=CC(C)(C)CO2	Methyltransferases active | MTase-Glo counter inactive
CN1CCCCC1CCNC(=O)c1ccc(N2CCOCC2)nc1 (stereo not drawn)	none
Cc1ccc(C(=O)N2CCC(C(=O)N3CCCCCCNC(=O)CC3)CC2)s1	none
COc1ccc(S(=O)(=O)NCc2nc(-c3ccc(OC)c(OC)c3)no2)cc1	none
CCn1cc(CN2CCN(C(=O)CCc3ccccc3)CC2)ccc1=O	none
CCOC(=O)c1cc2n(n1)CC(C)(C(=O)NCc1ccccc1)N(c1ccc(C)cc1C)C2=O (stereo not drawn)	none
c1ccc(CCN2CCNc3cc(NCc4cccnc4)ncc3C2)cc1	Methyltransferases active | MTase-Glo counter inconclusive
COc1ccccc1-c1[nH]nc2ncc(C(=O)NCC3CC3)nc12	Methyltransferases active | MTase-Glo counter inactive
CC(C)CC(=O)OC[C@H]1O[C@@](COC(=O)CC(C)C)(O[C@H]2O[C@H](CO)[C@@H](O)[C@H](O)[C@H]2OC(=O)CC(C)C)[C@@H](OC(=O)CC(C)C)[C@@H]1O	none
C=C(C(=O)O)[C@@H]1CC[C@@]2(C)CCC[C@@](C)(O)[C@@H]2C1	none
COC(=O)CNC(=O)N1CCC2(CC1)CC(c1ccccc1)CN(C)C2 (stereo not drawn)	none
COc1cccc(CN2C(=O)c3nc4ccccc4n3CC2(C)C(=O)NC2CCCCC2C)c1OC (stereo not drawn)	none
O=C(c1ccc(C(F)(F)F)cc1)N1CCCC(C(=O)N2CCC(c3nc4ccncc4[nH]3)CC2)C1 (stereo not drawn)	Methyltransferases active | MTase-Glo counter inactive
Nc1ncnc2c1ncn2[C@@H]1O[C@H](CO)C[C@H]1O	none
CC(C)c1nc(CNC(=O)c2ccc(N(C)Cc3ccccn3)nc2)no1	none
CC(=O)OC1C(O)C(C)(O)C(/C=C/C(=O)O)C2(C)CCCC(C)(C)C12 (stereo not drawn)	none
CC(C)CCn1c(=O)c2ccccc2n2c(=O)n(CC(=O)NCc3ccccc3Cl)nc12	none
Cc1ccc(CNC(=O)Cn2nc3n(CC(C)C)c(=O)c4ccc(C(=O)NC(C)C)cc4n3c2=O)cc1	none
CC1OC(OC2C(OC3C(O[C@H]4CC[C@@]5(C)C(CC[C@]6(C)C5CC=C5C7CC(C)(C)CC(O)[C@]7(C)CC[C@]56C)C4(C)C)OC(C(=O)O)C(O)C3O)OCC(O)C2O)C(O)C(O)C1O (stereo partly drawn)	none
COc1ccc(C(=O)NC[C@H]2Cn3ccnc3CO2)cc1	none
CC(C)N(C(=O)c1ccccc1-c1cc(NC2CC2)nc(N)n1)C(C)C	none
COCCCNC(=O)c1cnc2n[nH]c(-c3ccccc3)c2n1	Methyltransferases active | MTase-Glo counter inactive
CC(=O)O[C@@H]1CC(C)=C2[C@H]1[C@H](C)CC[C@H]2/C=C(\C)C(=O)O	none
N#Cc1cccc(CN2CCCC(CNS(=O)(=O)Cc3ccccc3)C2)c1 (stereo not drawn)	none
CCC[C@H]1CN(C(=O)c2cc(=O)[nH]c3cc(F)ccc23)C[C@@H]1N	none
COc1ccc(CN2CCC3(C2)C(=NC2CCCCC2)NC(=O)N3c2cc(F)cc(F)c2)cc1 (stereo not drawn)	none
c1ccc(C(NCCNC(c2ccccc2)c2ccccc2)c2ccccc2)cc1	none
Cc1cccc(CN2CCCC(C(=O)Nc3cccc(-n4cccn4)c3)C2)n1 (stereo not drawn)	none
c1ccc(-c2[nH]nc3ncc(-c4cn[nH]c4)nc23)cc1	Methyltransferases active | MTase-Glo counter 25µM
O=C1N[C@H](CC(=O)N2CCN(Cc3ccccc3Cl)CC2)C(=O)Nc2ccccc21	none
CC(C)c1nccn1CCCNC(=O)c1ccc(N2CCCC(CO)C2)nc1 (stereo not drawn)	Methyltransferases active | MTase-Glo counter inactive
O=C(Cc1ccc(-c2ccccc2)cc1)NC1CCC1	none
COC(=O)c1ncn2c1C(=O)N(c1cc(C)ccc1C)C(C)(C(=O)NCCCOC(C)C)C2 (stereo not drawn)	none
CCCn1c(=O)c2ccc(C(=O)NC(C)C)cc2n2c(SCc3ccc(N4CCCC4=O)cc3)nnc12	none
N#Cc1cc(CN2CCCC(C(=O)Nc3cccc(-c4ccc(F)cc4)c3)C2)c[nH]1 (stereo not drawn)	Methyltransferases active | MTase-Glo counter inactive
O=C(N[C@H]1CCN2C(=O)c3ccccc3NC(=O)[C@H]12)c1cccc(F)c1	none
O=c1c2ccccc2n2c(-c3ccc(Br)cc3)nnc2n1Cc1ccccc1	none
Cc1ccc(CSc2nnc3n(Cc4ccccc4)c(=O)c4ccc(C(=O)NC(C)C)cc4n23)cc1	none
COc1cccc(N2C(=O)NC(=NC3CCCCC3)C23CCCN(CC2CCCCC2)C3)c1 (stereo not drawn)	Methyltransferases active | MTase-Glo counter inactive
